# Measurements reported in ChEMBL document CHEMBL4513216, “Probing the Open Global Health Chemical Diversity Library for Multistage-Active Starting Points for Next-Generation Antimalarials” (ACS Infect Dis, 2020).
# Out of some 68,000 compounds screened, about 2,700 (4%) showed an effect of 50% or more. Many of the other results were omitted from the sample, so strong results are more common in it than they were.
# Tested on: Plasmodium berghei
# Test: Screen against P. berghei liver stage (PbLuc), transformed with Luciferase, at 2uM
# Assay type: functional, HepG2
# Settings: tested at 2 uM
row,Structure (SMILES),INHIBITION
1,Cc1nccn1C1CCCN(C(=O)c2ccc3c(c2)COC3)C1 (stereo not given),23.92%
2,CC(C)c1nnc2n1CCN(Cc1nc(-c3ccoc3)no1)C2,7.01%
3,N#Cc1c(Cl)nsc1N1CCN(CC2CC2)CC1,20.88%
4,COCCC(=O)N1CC[C@@H]2O[C@@H](C)C[C@H]2C1,22.01%
5,Cc1noc(C(C)C)c1C(=O)NCc1cccc(N(C)C)c1,-57.97%
6,Cn1cc(C(=O)N2CCCN(C3Cc4ccccc4C3)CC2)cn1,55.66%
7,CCc1nc(C2CCCN(C(=O)C3=NN(C(C)C)C(=O)CC3)C2)no1 (stereo not given),52.08%
8,O=C(c1cccnc1)N1CCCC2(CCN(c3ccsc3)C2=O)C1 (stereo not given),18.37%
9,O=C(Nc1ccccc1)[C@H]1O[C@H](CCN2CCCCC2)CC[C@@H]1O,4.04%
10,CC(C)c1nc(C2CCCN2C(=O)CCn2cncn2)no1 (stereo not given),-15.92%
11,OC(c1ccccn1)C1CCN(Cc2cc3n(n2)CCNC3)CC1 (stereo not given),60%
12,Cc1ccc(CNC2CCCN(Cc3noc(C4CC4)n3)C2)s1 (stereo not given),54.29%
13,Cc1cc(C[S+]([O-])CC(=O)NCc2cccc(Cl)c2)no1 (stereo not given),-11.2%
14,Cc1c(Cl)c(C(=O)N2CC(c3cccnc3)C2)nn1C,7.62%
15,CCn1nc(C)c(CNC(=O)c2cn(CC3CCCO3)nn2)c1C (stereo not given),-32.59%
16,Cc1cccc2nc(C(=O)N3CCCC[C@]4(C)NC(=O)CCC[C@H]34)cn12,29.06%
17,Cc1ccccc1-n1nc(C)c(CN(C)C(C)Cc2ccccn2)c1C (stereo not given),-74.1%
18,CN(C(=O)c1ccc(C#N)cc1)c1nnc(C2CCOC2)s1 (stereo not given),-7.22%
19,COC1CCN(C(=O)CCc2c(C)nc3ccnn3c2C)CC1,-3.38%
20,CCn1c(C)nnc1SCCNC(=O)c1cnc(C(C)(C)C)nc1O,3.86%
21,COc1cccc(CC(=O)N2CCc3ncnc(C)c3CC2)c1,19.49%
22,CC(C)c1noc(CCCC(=O)N2CCN(Cc3cccnc3)CC2)n1,26.06%
23,CSCCc1n[nH]c2c1CN(S(=O)(=O)c1c(C)nn(C)c1C)CC2,59.8%
24,O=C(NCC1CC1)C1CN(Cc2ccncc2)Cc2ccnn2C1 (stereo not given),7.55%
25,COCc1nnc(C(=O)N(C)Cc2ccc(OC)cc2)o1,14.55%
26,Cc1nc(CC(=O)N2CCc3nnc(N(C)C)cc3C2)cs1,1.6%
27,Cc1nc(CCNC(=O)NCc2ccc(N(C)C)nc2)cs1,-16.42%
28,CCN(CC)C(=O)[C@@H]1C[C@@H](n2cc(-c3ccccn3)nn2)CN1,38.67%

row,Structure (SMILES),INHIBITION
1,CCOc1ccccc1C(=O)N(C)C(C)c1ccc(S(C)(=O)=O)cc1 (stereo not given),91.01%
2,Cc1cnc(N2CCc3cc(C(=O)O)c(N(C)C)nc3CC2)nc1,-1.81%
3,Cc1ncn(-c2cc(N3CCN(S(C)(=O)=O)CC3)ncn2)c1C,43.28%
4,CN(C)C(=O)N1CCn2c(Cn3cccn3)cnc2C1,25.4%
5,CC1CCCCN1CCNC(=O)c1ccn(-c2cccc(F)c2)n1 (stereo not given),2.18%
6,Nc1nc2nc(C3CCCN(C(=O)c4cncs4)C3)ccc2s1 (stereo not given),52.82%
7,O=C(C1CCOC1)N1CCN(Cc2ccc3c(c2)CCO3)CC1 (stereo not given),47.87%
8,O=C(Nc1nncs1)C1CSCN1C(=O)C1CCCC1 (stereo not given),-67.78%
9,Cc1cccc(CN2CCc3nnc(CN4CCCC4=O)n3CC2)n1,-43.47%
10,CCC(CC)n1nc(C)cc1NC(=O)CC1CCOCC1,-28.5%
11,COc1ccc(C(=O)C2CCCN(CCc3ccccc3)C2)c(OC)c1 (stereo not given),-18.81%
12,Cc1noc(C)c1CN1CC2(CCN(C(=O)c3c[nH]cn3)C2)CC1=O (stereo not given),47.35%
13,CC(C)c1nn(C)c(N(C)C)c1CNCCC(=O)NC1CCCCC1,39.72%
14,c1cnc2[nH]c(C3CCNCC3)c(CN3CCOCC3)c2c1,26.98%
15,O=C1NCCN(Cc2ccccc2)C1CC(=O)N1CCc2n[nH]cc2C1 (stereo not given),50.32%
16,CC(C(=O)N1CCOCC1)n1cc(Br)cn1 (stereo not given),15.05%
17,Cc1cccc(CN2CC[C@@H]3[C@@H]2CCN3C(=O)c2cc(C)on2)n1,26.01%
18,O=C(CSc1nnc[nH]1)NCc1cccs1,59.03%
19,NC(=O)N1CCC2(CC1)CN(c1ccsc1)C(=O)CO2,-12.73%
20,c1cnc(N2CCO[C@H]3CN(CC4CCC4)C[C@H]32)cn1,15.88%
21,CC(C)N(CCC#N)C(=O)c1cnc(-c2ccc3c(c2)OCO3)s1,37.87%
22,Cn1cc(CN2CC[C@@H]3O[C@H](C(=O)N4CCOCC4)C[C@@H]32)cn1,86.68%
23,CS(=O)(=O)N1CCC2(CCN(C(=O)c3cccs3)CC2)CC1,11.79%
24,Cc1nccn1CCCn1cncc1-c1ccc2c(c1)CCC(C)N2C (stereo not given),12.29%
25,O=C(NS(=O)(=O)c1ccccc1C(F)(F)F)c1cccc2c1OCCO2,37.69%
26,O=C1[C@@H]2CCN(Cc3ccoc3)C[C@@H]2OCCN1Cc1cccc(F)c1,20.41%
27,O=C1COc2c(cccc2C(=O)N2CCCCC2Cn2cccn2)N1 (stereo not given),63.93%
